PubChem BioAssay (NCI)
About 79,000 compounds went through this panel and 15% of them were active in at least one assay; those are over-represented in the sample as a whole. The source made the active and inactive calls. No stated cut-off is given here; in the data, active means growth inhibition above about 70%; inactive means the rest.

How the values were obtained:
[1] = NCI Yeast Anticancer Drug Screen. Data for the rad52 strain (AID 147);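 further: 0% = growth of vehicle-treated control cultures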; settings: S. cerevisiae rad52 mutant growth inhibition, active compounds read high
Summary of the method: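 Screen used a yeast mutant impaired in DNA repair. After compound exposure, growth was measured. Values reflect inhibition compared with vehicle-treated cells.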

[2] = NCI Yeast Anticancer Drug Screen. Data for the wt1 strain (AID 149);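 further: 0% = growth of vehicle-treated wt1 cultures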; settings: S. cerevisiae wt1 strain (SPY 50644) growth inhibition, active compounds read high
Summary of the method: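 Measured: growth of wt1 yeast under compound versus vehicle treatment, reported as inhibition.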

[3] = NCI Yeast Anticancer Drug Screen. Data for the rad50EPP+ strain (AID 151);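 further: 0% = growth of vehicle-treated control cultures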; settings: S. cerevisiae rad50 mutant strain, active compounds read high
Summary of the method: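 Exposing the rad50EPP+ strain to each compound, growth was compared with vehicle-only cultures to give inhibition.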

[4] = NCI Yeast Anticancer Drug Screen. Data for the mgt1 strain (AID 153); settings: S. cerevisiae mgt1 mutant growth inhibition, active compounds read high
Summary of the method: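 Genetically defined yeast (mgt1) treated with compound; inhibition of growth expressed against vehicle-treated controls.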

[5] = NCI Yeast Anticancer Drug Screen. Data for the rad50 strain (AID 155);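 further: 0% = growth of vehicle-only cultures of the same strain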; settings: S. cerevisiae rad50 strain growth inhibition, active compounds read high
Summary of the method: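 Growth of the mutant yeast was measured after compound exposure and referenced to vehicle-treated cultures.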

[6] = NCI Yeast Anticancer Drug Screen. Data for the mec2-1 strain (AID 157); settings: S. cerevisiae mec2-1 strain, active compounds read high
Summary of the method: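 Readout is yeast growth inhibition, normalised to vehicle-treated controls, in the mec2-1 strain exposed to compound.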

[7] = NCI Yeast Anticancer Drug Screen. Data for the rad14 strain (AID 159);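 further: 0% = growth of vehicle-treated control cultures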; settings: S. cerevisiae rad14 strain growth inhibition, active compounds read high
Summary of the method: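 Here, inhibition of yeast growth was measured after compound exposure, using a strain with a genetic defect in DNA damage repair and vehicle-treated cultures as the reference.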

[8] = NCI Yeast Anticancer Drug Screen. Data for the sgs1 mgt1 strain (AID 161);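 further: 0% = growth of cultures given vehicle only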; settings: S. cerevisiae sgs1 mgt1 strain, active compounds read high
Summary of the method: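 Yeast cells carrying a defined DNA-repair defect were exposed to test compounds. Growth inhibition was measured relative to vehicle-treated controls.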

[9] = NCI Yeast Anticancer Drug Screen. Data for the CLN2oe strain (AID 163);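 further: 0% = growth of vehicle-only control cultures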; settings: S. cerevisiae CLN2oe strain, active compounds read high
Summary of the method: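 Values reflect how much compound exposure reduced yeast growth, referenced to vehicle-exposed cells. Assay organism is a strain with a defined genetic change affecting cell-cycle control.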

[10] = NCI Yeast Anticancer Drug Screen. Data for the cln2 rad14 strain (AID 165);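 further: 0% = growth equal to vehicle treated cultures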; settings: S. cerevisiae cln2 rad14 strain, active compounds read high
Summary of the method: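 Relative to vehicle controls, growth inhibition of compound-treated cln2 rad14 yeast was recorded.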

[11] = NCI Yeast Anticancer Drug Screen. Data for the bub3 strain (AID 167); settings: S. cerevisiae bub3 mutant strain, active compounds read high
Summary of the method: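 Whole-cell yeast assay. The mutant strain was incubated with compounds, and growth inhibition was determined by comparison with vehicle-treated cells.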

[12] = NCI Yeast Anticancer Drug Screen. Data for the sgs1 strain (AID 173);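 further: 0% = growth of vehicle-only control cultures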; settings: S. cerevisiae sgs1 mutant, active compounds read high
Summary of the method: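 Treat defined-mutant yeast with compound; measure growth; calculate inhibition relative to vehicle-treated cells.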

[13] = NCI Yeast Anticancer Drug Screen. Data for the mlh1 rad18 strain (AID 175); settings: S. cerevisiae mlh1 rad18 strain growth inhibition, active compounds read high
Summary of the method: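 Test agents were incubated with a yeast strain of defined genotype (DNA damage repair defect). Inhibition of growth was derived by comparison with vehicle-exposed cultures.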

[14] = NCI Yeast Anticancer Drug Screen. Data for the rad18 strain (AID 177); settings: S. cerevisiae rad18 mutant growth inhibition, active compounds read high
Summary of the method: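 A genetically defined yeast mutant impaired in DNA damage repair was treated with test compounds, then its growth was measured against cultures receiving vehicle alone.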

[15] = at 5.0 µM (retest, dose inferred, filed as 0.5)
[16] = at 50.0 µM (retest, dose inferred, filed as 5.0)

Measured: growth inhibition

CN(C)N=Nc1ccccc1C(=O)NC#N
inactive: [1]; at 1.2 µM 8% | [1]; at 3.7 µM 0% | [2]; at 1.2 µM -8% | [2]; at 3.7 µM -2% | [3]; at 1.2 µM 7% | [3]; at 3.7 µM 0% | [3]; at 11.0 µM 13% | [4]; at 1.2 µM -1% | [4]; at 3.7 µM 20% | [5]; at 1.2 µM -5% | [5]; at 3.7 µM -14% | [5]; [15] 18% | [6]; at 1.2 µM -12% | [6]; at 3.7 µM 0% | [6]; [15] 8% | [7]; at 1.2 µM -17% | [7]; at 3.7 µM -14% | [8]; [15] 36% | [8]; [16] 53% | [9]; at 1.2 µM 23% | [9]; at 3.7 µM 22% | [10]; [15] 35% | [10]; [16] 67% | [11]; at 1.2 µM 13% | [11]; at 3.7 µM 10% | [11]; [15] 39% | [12]; at 1.2 µM -6% | [12]; at 3.7 µM -24% | [13]; [15] 5% | [14]; at 1.2 µM 12% | [14]; at 3.7 µM 5%
active: [1]; at 11.0 µM 83% | [1]; at 33.0 µM 98% | [1]; at 100.0 µM 98% | [2]; at 11.0 µM 97% | [2]; at 33.0 µM 98% | [2]; at 100.0 µM 99% | [3]; at 33.0 µM 98% | [3]; at 100.0 µM 98% | [4]; at 11.0 µM 98% | [4]; at 33.0 µM 99% | [4]; at 100.0 µM 98% | [5]; at 11.0 µM 97% | [5]; at 33.0 µM 98% | [5]; [16] 98% | [5]; at 50.0 µM 90% | [5]; at 100.0 µM 94% | [6]; at 11.0 µM 97% | [6]; at 33.0 µM 99% | [6]; [16] 99% | [6]; at 50.0 µM 91.5% | [6]; at 100.0 µM 95% | [7]; at 11.0 µM 75% | [7]; at 33.0 µM 98% | [7]; at 100.0 µM 96% | [8]; at 50.0 µM 91.5% | [9]; at 11.0 µM 98% | [9]; at 33.0 µM 99% | [9]; at 100.0 µM 99% | [10]; at 50.0 µM 89.8% | [11]; at 11.0 µM 98% | [11]; at 33.0 µM 99% | [11]; [16] 77% | [11]; at 50.0 µM 90.2% | [11]; at 100.0 µM 99% | [12]; at 11.0 µM 98% | [12]; at 33.0 µM 98% | [12]; at 100.0 µM 99% | [13]; [16] 98% | [13]; at 50.0 µM 89.4% | [14]; at 11.0 µM 97% | [14]; at 33.0 µM 99% | [14]; at 100.0 µM 95%
